Screening results deposited in PubChem BioAssay by National Center for Advancing Translational Sciences (NCATS).
Compounds with a hit are over-represented: about 3.3% of the library has one in this group of screens.
Sm TGR block = qHTS Assay for the Inhibitors of Schistosoma Mansoni Peroxiredoxins. purified TGR, DTNB reduction, TNB absorbance 405 nm. Potency, µM (highest dose often 114 µM), most hits filed as inhibitors. Schistosoma mansoni thioredoxin glutathione reductase (TGR), Q962Y6. 360,000 tested, 3% active; further: nearly all actives have a fitted effect of over 60% in size
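TGR 20 nM + NADPH 100 uM (dispensed conc.), cpd preinc 15 min RT; start with NADPH (500 uM addition) then DTNB (15 mM addition). Kinetic TNB absorbance, 405 nm filter. Four-parameter Hill fit across titration.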
AmpC inh detg = qHTS Inhibitors of AmpC Beta-Lactamase (assay with detergent); P00811; AmpC hydrolysis of nitrocefin, absorbance 480 nm, 0.01% Triton; Potency, µM (highest dose often 114 µM), actives largely listed as inhibitors; 370,000 tested, 0.041% active; AID 485294, 2010; further: nearly all actives have a fitted effect of over 25% in size
Target sequence (P00811 whole entry, looked up): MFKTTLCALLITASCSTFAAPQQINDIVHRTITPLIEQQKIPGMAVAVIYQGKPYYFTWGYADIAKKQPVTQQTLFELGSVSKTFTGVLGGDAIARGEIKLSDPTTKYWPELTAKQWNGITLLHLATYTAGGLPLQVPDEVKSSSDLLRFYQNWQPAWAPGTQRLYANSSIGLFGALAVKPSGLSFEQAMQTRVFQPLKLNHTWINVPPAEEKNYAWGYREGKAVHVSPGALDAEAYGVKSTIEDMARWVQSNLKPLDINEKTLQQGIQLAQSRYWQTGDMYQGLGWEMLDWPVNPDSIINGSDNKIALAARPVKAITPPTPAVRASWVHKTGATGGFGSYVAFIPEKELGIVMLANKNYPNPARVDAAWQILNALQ
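20 mM phosphate pH 7.0 + 0.01% (detergent screen) or 0.0001% Triton X-100; 5.3 nM AmpC reagent; cpd preinc 15 min RT; nitrocefin (800 uM stock) to start; A480 q20 s × 4 min; Activity was normalised to no-enzyme and no-compound control wells.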
AmpC inh no detg = qHTS Inhibitors of AmpC Beta-Lactamase (assay without detergent); AmpC nitrocefin hydrolysis, absorbance 480 nm, 0.0001% Triton; 330,000 tested, 0.52% active; Potency, µM (top dose mostly 57.1 µM), usual class: inhibitors; further: nearly all actives have a fitted effect of over 20% in size
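20 mM phosphate pH 7.0 + 0.01% (detergent screen) or 0.0001% Triton X-100; 5.3 nM AmpC reagent; cpd preinc 15 min RT; nitrocefin (800 uM stock) to start; A480 q20 s × 4 min; Activity was normalised to no-enzyme and no-compound control wells.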
A number is an active result; - = inactive; ? = inconclusive; . = no result shown; [ ] = remark or other dose. The call rests on the fitted dose curve; in most records, active means well fitted curve in the direction sought with a large enough effect; inconclusive means small, poorly fitted or top-dose-only effect, or another doubt; inactive means no such curve, though single readings can be large; an effect the other way counts as inactive or inconclusive.

SMILES	Sm TGR block	AmpC inh detg	AmpC inh no detg
COc1ccc(-n2c(=O)c3sc4ccccc4c3n(Cc3ccccc3C)c2=O)cc1OC	-	-	.
COc1cccc(NC(=O)CSc2nccn2C2CCCC2)c1	-	-	.
COc1ccc(C2CC(=O)NC(NC(=O)c3ccc(Br)cc3)=N2)c(OC)c1OC (stereo not drawn)	-	-	.
COc1ccccc1NS(=O)(=O)c1cc(NC(=O)C2CC2)ccc1N1CCOCC1	-	-	-
CC1CCN(S(=O)(=O)c2ccc3c(c2)c(=O)c(C(=O)N2CCN(c4cccc(Cl)c4)CC2)cn3C)CC1	-	-	.
Cc1cc(C)nc(SCC(=O)Nc2ncc(Cc3cccc(Cl)c3)s2)n1	-	-	2.8µM
CCOc1ccc(C(=O)Nc2ccccc2C(=O)OCc2cc(=O)n3nc(C4CC4)sc3n2)cc1	-	-	.
COc1cccc2cc(C(=O)C3=C(O)C(=O)N(CCN4CCOCC4)C3c3cccc(Cl)c3)oc12 (stereo not drawn)	-	-	-
Cc1cccc(OC(=O)c2nc(SCc3ccccc3F)ncc2Cl)c1	-	-	.
O=C(O)/C=C/c1cccc(NS(=O)(=O)c2ccccc2)c1	-	-	-
NS(=O)(=O)c1cccc(NS(=O)(=O)c2ccc(/C=C/C(=O)O)cc2)c1	25µM	-	-
Cc1ccc(S(=O)(=O)NCc2ccco2)cc1C	-	-	-
COc1ccc(OC)c(N2Cc3ccccc3C2)c1	?	-	-
O=C1C(=O)N(CCCN2CCOCC2)C(c2ccc(F)cc2)/C1=C(/O)c1ccccc1 (stereo not drawn)	?	-	-
CCc1cccc(C)c1NC(=O)CN1C(=O)c2c(c3ccccc3n2C)C1c1ccc(OC)cc1 (stereo not drawn)	-	-	.
O=C(CSc1ccc2nnc(-c3cccnc3)n2n1)N1CCc2ccccc21	-	?	-
O=C(NCc1ccccc1)C1CCN(C(=O)c2cnn(-c3ccccc3)c2-n2cccc2)CC1	-	-	.
COc1ccccc1NC(=O)c1sc(-c2ccc(Cl)cc2)cc1N	-	-	.
O=C1c2cccc3c(O)ccc(c23)C(=O)N1c1ccc(Cl)cc1	25µM	-	-
CN(Cc1ccccc1)C(=O)C1CCN(S(=O)(=O)c2cc([N+](=O)[O-])ccc2Cl)CC1	-	-	-
Cc1cc(C)c2oc(-c3cccc(NC(=O)c4ccc(-c5cccc([N+](=O)[O-])c5)o4)c3)nc2c1	-	-	.
O=C(Nc1nc(-c2ccc(Cl)s2)cs1)c1cccs1	-	-	?
CCc1ccc(S(=O)(=O)NC(=S)NC2CCCCC2)cc1	13µM	-	-
COc1ccc(-c2cn(-c3ccc(C)cc3C)c(=O)[nH]2)cc1OC	11µM	?	-
CC(=O)Nc1cccc(NC(=O)Cc2csc(COc3cccc(C)c3)n2)c1	-	-	.
SMILES	Sm TGR block	AmpC inh detg	AmpC inh no detg
Cc1sc2c(c1C)CN(C1CC(C)(C)NC(C)(C)C1)CN2C(=O)c1ccco1	25µM	-	-
Cc1ccc(CN2C(=O)C3(c4ccccc42)N(c2ccc(C)c(Cl)c2)C(=O)CS3(=O)=O)cc1 (stereo not drawn)	-	-	.
O=C(CSc1nc2c([nH]c3ccccc32)c(=O)n1-c1ccccc1F)Nc1cccc(Cl)c1	-	-	.
COc1cc(CN2CCN(S(=O)(=O)c3ccccc3)CC2)cc(OC)c1O	4.47µM	-	.
CCN(CC(=O)NCc1ccc(Cl)cc1)C(=O)/C=C/c1ccccc1	-	-	-
CS(=O)(=O)N1CCN(c2ccccc2NC(=S)NC(=O)c2cccs2)CC1	?	-	-
NNC(=O)c1ccc2[nH]c3c(c2c1)CCCC3	-	-	25µM
CCOC(=O)/C=C/C(=O)OCC(=O)NCc1ccccc1	25µM	?	-
COc1ccc(NC(=O)/C=C\C(=O)N(c2ccc(C(C)C)cc2)C(C(=O)NCc2ccco2)c2ccc(C)cc2)cc1 (stereo not drawn)	56.2µM	-	.
COc1ccc(OCc2ccc(-c3nc(C#N)c(N4CCC(C)CC4)o3)o2)cc1	-	-	.
CS(=O)(=O)c1ccc(Sc2nc3ccccc3[nH]2)c([N+](=O)[O-])c1	-	-	-
COCCn1c(SCC(=O)c2c[nH]c3ccccc23)nc2cc(C(=O)NC(C)C)ccc2c1=O	-	-	.
O=C(NC(=S)NCCc1ccccc1)c1cccc(Cl)c1	40µM	-	-
Cc1cccc(OCC(=O)N2CCC(c3nc4ccccc4o3)CC2)c1C	-	-	.
CCOc1cc(/C=N/NC(=O)c2ccc(-c3csc(Nc4ccc(C)cc4)n3)cc2)ccc1OCC(=O)O	-	-	1.4µM
Cc1ccc(NC(=O)CN2CCSc3ccc(S(=O)(=O)N4CCCC4)cc32)cc1	-	-	.
N#Cc1cccc(NC(=O)Nc2cccs2)c1	-	-	?
COc1ccc(/C(O)=C2\C(=O)C(=O)N(CCN3CCOCC3)C2c2ccccc2OC)cc1 (stereo not drawn)	-	-	-
CC1=CC(c2ccccc2)n2nc(NC(=O)CCC(=O)O)nc2N1 (stereo not drawn)	13µM	-	-
O=C(NC(=S)NCc1ccc(F)cc1)c1ccccc1	18µM	?	-
COCCCn1c(SCC(=O)NCc2ccco2)nc2sc3c(c2c1=O)CCC3	40µM	-	-
O=[N+]([O-])c1cc(S(=O)(=O)C(F)(F)F)ccc1Sc1nc2ccccc2s1	14.1µM	-	-
CC(=O)N/N=C\c1cccc(OC/C=C/c2ccccc2)c1	-	-	-
N#Cc1ccccc1Cn1c(=O)n(CCCCC(=O)NCc2ccc3c(c2)OCO3)c(=O)c2ccccc21	-	-	.
CCOc1ccc(OCC)c(NC(=O)C2CCN(S(=O)(=O)c3ccc(Br)s3)CC2)c1	-	-	.
SMILES	Sm TGR block	AmpC inh detg	AmpC inh no detg
CCOC(=O)N1CCN(C(=O)CCl)CC1	40µM	-	-[2.29 µM]
CC(C)S(=O)(=O)c1oc(-c2cccs2)nc1S(=O)(=O)c1ccc(F)cc1	0.89µM	?	.
CSc1oc(-c2ccc(F)cc2)nc1S(=O)(=O)c1ccccc1	-	-	-
O=C(Nc1cccc(C(F)(F)F)c1)N1CCC(CN2CCCCCC2)CC1	-	-	.
O=C(Nc1ccccc1)c1ccc(S(=O)(=O)NCc2ccco2)cc1	?	-	-
Cc1cn2c(=O)cc(COC(=O)COc3ccc(C)c(C)c3)nc2s1	-	-	.
CCC(=O)CC(c1ccccc1)c1c(O)c2ccccc2sc1=O (stereo not drawn)	-	-	-
CCCCOC(=O)c1c(C)oc2c1cc(NS(=O)(=O)c1cc(OC)ccc1OC)c1ccccc12	-	-	.
Cc1ccc(OCC(=O)N/N=C/C=C/c2ccco2)cc1	?	?	-
COc1ccc(OC)c(-c2nc3c(C#N)c[nH]n3c2NC2CCCCC2)c1	-	-	.
COCCNC(=O)CSc1nnc2[nH]c(=O)cc(C)n12	-	-	.
COc1ccc(/C=N/NC(=S)Nc2ccccc2)cc1COc1ccc(F)cc1F	-	-	18µM
O=C(CSc1cn(CCNC(=O)c2cccs2)c2ccccc12)NC1CCCC1	-	?	28.2µM
COc1ccccc1NS(=O)(=O)c1cc(NC(=O)c2ccc(=O)[nH]c2)ccc1N1CCOCC1	-	-	14.1µM
O=c1sc2ccccc2c(N2CCCCC2)c1[N+](=O)[O-]	-	?	-
